# Source: the supplement of paper PMC8728848
# Only a selection was taken, and the strongest signals are over-represented in it overall.
# B1: Langerin K299A/K313A (Homo sapiens), Q9UJ71 (protein)
# chain: STLNAQIPELKSDLEKASALNTKIRALQGSLENMSKLLKRQNDILQVVSQGWKYFKGNFYYFSLIPKTWYSAEQFCVSRNSHLTSVTSESEQEFLYKTAGGLIYWIGLTKAGMEGDWSWVDDTPFNKVQSARFWIPGEPNNAGNNEHCGNIAAPSLQAWNDAPCDATFLFICKRPYVPSEP
# Key:
# Assay in all cases: glycan array binding signal (z-score within array); higher = stronger binding
# Settings in all cases: glycan notation: IUPAC condensed, linker removed
# [1] = target: Fuc(a1-2)Gal(b1-3)GlcNAc(b1-3)[Neu5Ac(a2-6)Gal(b1-4)GlcNAc(b1-6)]Gal(b1-4)Glc
# Outline: (§1)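 Columns mapping to the same glycan were averaged after glycan names were converted to IUPAC-condensed notation. The data come from 3228 arrays in the Consortium for Functional Glycomics database, limited to those with an available protein sequence. Binding is reported as a within-array Z-score averaged across arrays of one protein sequence and across linkers.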
# [2] = target: Fuc(a1-2)Gal(b1-4)GlcNAc(b1-2)Man
# Outline: as §1
# [3] = target: Fuc(a1-2)Gal(b1-4)GlcNAc(b1-2)[Fuc(a1-2)Gal(b1-4)GlcNAc(b1-4)]Man(a1-3)[Fuc(a1-2)Gal(b1-4)GlcNAc(b1-2)Man(a1-6)]Man(b1-4)GlcNAc(b1-4)GlcNAc
# Outline: as §1
# [4] = target: Fuc(a1-2)Gal(b1-4)GlcNAc(b1-3)Gal(b1-4)GlcNAc(b1-3)Gal(b1-4)GlcNAc
# Outline: as §1
# [5] = target: Fuc(a1-2)[Gal(a1-3)]Gal(b1-3)GalNAc(b1-3)Gal(a1-4)Gal(b1-4)Glc
# Outline: as §1
# [6] = target: Fuc(a1-3)[Gal(b1-4)]Glc6S
# Outline: as §1
# [7] = target: Fuc(a1-3)[Gal(b1-4)]GlcNAc(b1-2)Man(a1-3)[Fuc(a1-3)[Gal(b1-4)]GlcNAc(b1-2)Man(a1-6)]Man(b1-4)GlcNAc(b1-4)GlcNAc
# Outline: as §1
# [8] = target: Fuc(a1-3)[Gal(b1-4)]GlcNAc(b1-3)Gal(b1-3)[Fuc(a1-4)]GlcNAc
# Outline: as §1
# [9] = target: Fuc(a1-3)[Gal(b1-4)]GlcNAc(b1-3)Gal(b1-4)[Fuc(a1-3)]GlcNAc
# Outline: as §1
# [10] = target: Fuc(a1-3)[Gal(b1-4)]GlcNAc(b1-3)GalNAc
# Outline: as §1
# Gal(a1-3)Gal = target: Gal(a1-3)Gal
# Outline: as §1
# [11] = target: Gal(a1-3)Gal(b1-3)GlcNAc(b1-2)Man(a1-3)[Gal(a1-3)Gal(b1-3)GlcNAc(b1-2)Man(a1-6)]Man(b1-4)GlcNAc(b1-4)GlcNAc
# Outline: as §1
# [12] = target: Gal(a1-3)Gal(b1-4)[Fuc(a1-3)]GlcNAc(b1-2)Man(a1-3)[Gal(a1-3)Gal(b1-4)[Fuc(a1-3)]GlcNAc(b1-2)Man(a1-6)]Man(b1-4)GlcNAc(b1-4)GlcNAc
# Outline: as §1
# Gal(a1-4)Gal(b1-4)GlcNAc = target: Gal(a1-4)Gal(b1-4)GlcNAc
# Outline: as §1
# [13] = target: Gal(b1-3)GalNAc(b1-3)Gal(a1-4)Gal(b1-4)Glc
# Outline: as §1
# [14] = target: Gal(b1-3)GlcNAc(a1-3)Gal(b1-4)GlcNAc
# Outline: as §1
# [15] = target: Gal(b1-3)GlcNAc(b1-3)GalNAc
# Outline: as §1
# [16] = target: Gal(b1-3)[Fuc(a1-4)]GlcNAc(b1-2)Man(a1-3)[Gal(b1-3)[Fuc(a1-4)]GlcNAc(b1-2)Man(a1-6)]Man(b1-4)GlcNAc(b1-4)[Fuc(a1-6)]GlcNAc
# Outline: as §1
# [17] = target: Gal(b1-3)[Neu5Ac(a2-6)]GalNAc
# Outline: as §1
# [18] = target: Gal(b1-4)GlcNAc(b1-2)[Gal(b1-4)GlcNAc(b1-4)]Man(a1-3)[GlcNAc(b1-4)][Gal(b1-4)GlcNAc(b1-2)Man(a1-6)]Man(b1-4)GlcNAc(b1-4)GlcNAc
# Outline: as §1
# [19] = target: Gal(b1-4)GlcNAc(b1-3)Gal(b1-4)Glc
# Outline: as §1
# [20] = target: Gal(b1-4)GlcNAc(b1-3)Gal(b1-4)GlcNAc(b1-2)Man(a1-3)[Gal(b1-4)GlcNAc(b1-3)Gal(b1-4)GlcNAc(b1-2)Man(a1-6)]Man(b1-4)GlcNAc(b1-4)GlcNAc
# Outline: as §1
# [21] = target: Gal(b1-4)GlcNAc(b1-3)Gal(b1-4)GlcNAc(b1-3)Gal(b1-4)GlcNAc(b1-3)Gal(b1-4)GlcNAc(b1-2)Man(a1-3)[Gal(b1-4)GlcNAc(b1-3)Gal(b1-4)GlcNAc(b1-3)Gal(b1-4)GlcNAc(b1-3)Gal(b1-4)GlcNAc(b1-2)Man(a1-6)]Man(b1-4)GlcNAc(b1-4)[Fuc(a1-6)]GlcNAc
# Outline: as §1
# [22] = target: Gal(b1-4)GlcNAc(b1-3)Gal(b1-4)GlcNAc(b1-3)Gal(b1-4)GlcNAc(b1-3)Gal(b1-4)GlcNAc(b1-2)[Gal(b1-4)GlcNAc(b1-3)Gal(b1-4)GlcNAc(b1-3)Gal(b1-4)GlcNAc(b1-3)Gal(b1-4)GlcNAc(b1-6)]Man(a1-6)[Gal(b1-4)GlcNAc(b1-3)Gal(b1-4)GlcNAc(b1-3)Gal(b1-4)GlcNAc(b1-3)Gal(b1-4)GlcNAc(b1-2)Man(a1-3)]Man(b1-4)GlcNAc(b1-4)[Fuc(a1-6)]GlcNAc
# Outline: as §1
# Gal3S(b1-4)Glc6S = target: Gal3S(b1-4)Glc6S
# Outline: as §1
# [23] = target: Gal3S(b1-4)[Fuc(a1-3)]Glc6S
# Outline: as §1
# Gal6S(b1-3)GlcNAc = target: Gal6S(b1-3)GlcNAc
# Outline: as §1
# [24] = target: GalNAc(a1-3)GalNAc(b1-3)Gal(a1-4)Gal(b1-4)Glc
# Outline: as §1
# [25] = target: GalNAc(b1-3)Gal(a1-6)Gal(b1-4)Glc
# Outline: as §1
# [26] = target: GalNAc3S(b1-4)[Fuc(a1-3)]GlcNAc
# Outline: as §1
# Glc(a1-4)Glc = target: Glc(a1-4)Glc
# Outline: as §1
# GlcA(b1-3)Gal = target: GlcA(b1-3)Gal
# Outline: as §1
# [27] = target: GlcNAc(b1-2)Gal(b1-3)GalNAc
# Outline: as §1
# [28] = target: GlcNAc(b1-3)Gal(b1-4)GlcNAc(b1-2)Man(a1-3)[GlcNAc(b1-3)Gal(b1-4)GlcNAc(b1-2)Man(a1-6)]Man(b1-4)GlcNAc(b1-4)GlcNAc
# Outline: as §1
# [29] = target: GlcNAc(b1-3)Gal(b1-4)GlcNAc(b1-2)[GlcNAc(b1-3)Gal(b1-4)GlcNAc(b1-6)]Man(a1-6)[GlcNAc(b1-3)Gal(b1-4)GlcNAc(b1-2)Man(a1-3)]Man(b1-4)GlcNAc(b1-4)GlcNAc
# Outline: as §1
# [30] = target: GlcNAc(b1-3)Gal(b1-4)GlcNAc(b1-3)Gal(b1-4)GlcNAc(b1-2)Man(a1-3)[GlcNAc(b1-3)Gal(b1-4)GlcNAc(b1-3)Gal(b1-4)GlcNAc(b1-2)Man(a1-6)]Man(b1-4)GlcNAc(b1-4)GlcNAc
# Outline: as §1
# [31] = target: GlcNAc(b1-3)Gal(b1-4)GlcNAc(b1-3)Gal(b1-4)GlcNAc(b1-3)Gal(b1-4)GlcNAc(b1-2)Man(a1-3)[GlcNAc(b1-3)Gal(b1-4)GlcNAc(b1-3)Gal(b1-4)GlcNAc(b1-3)Gal(b1-4)GlcNAc(b1-2)Man(a1-6)]Man(b1-4)GlcNAc(b1-4)[Fuc(a1-6)]GlcNAc
# Outline: as §1
# [32] = target: GlcNAc(b1-3)Gal(b1-4)GlcNAc(b1-3)Gal(b1-4)GlcNAc(b1-3)Gal(b1-4)GlcNAc(b1-3)Gal(b1-4)GlcNAc(b1-2)Man(a1-3)[GlcNAc(b1-3)Gal(b1-4)GlcNAc(b1-3)Gal(b1-4)GlcNAc(b1-3)Gal(b1-4)GlcNAc(b1-3)Gal(b1-4)GlcNAc(b1-2)Man(a1-6)]Man(b1-4)GlcNAc(b1-4)GlcNAc
# Outline: as §1
# [33] = target: GlcNAc(b1-3)Gal(b1-4)GlcNAc(b1-6)[GlcNAc(b1-3)Gal(b1-3)]GalNAc
# Outline: as §1
# [34] = target: GlcNAc(b1-4)Gal(b1-4)GlcNAc
# Outline: as §1
# Kdn(a2-6)Gal(b1-4)GlcNAc = target: Kdn(a2-6)Gal(b1-4)GlcNAc
# Outline: as §1
# Man(a1-2)Man(a1-3)Man = target: Man(a1-2)Man(a1-3)Man
# Outline: as §1
# [35] = target: Man(a1-3)[Man(a1-6)]Man(a1-6)[Man(a1-3)]Man(b1-4)GlcNAc(b1-4)GlcNAc
# Outline: as §1
# [36] = target: Neu5Ac(a2-3)Gal(b1-3)GlcNAc6S
# Outline: as §1
# [37] = target: Neu5Ac(a2-3)Gal(b1-4)GlcNAc(b1-3)Gal(b1-4)GlcNAc(b1-3)Gal(b1-4)GlcNAc
# Outline: as §1
# [38] = target: Neu5Ac(a2-3)Gal(b1-4)[Fuc(a1-3)]GlcNAc(b1-3)GalNAc
# Outline: as §1
# [39] = target: Neu5Ac(a2-3)Gal(b1-4)[Fuc(a1-3)]GlcNAc6S
# Outline: as §1
# [40] = target: Neu5Ac(a2-3)[GalNAc(b1-4)]Gal(b1-4)GlcNAc
# Outline: as §1
# [41] = target: Neu5Ac(a2-3)[GalNAc(b1-4)]Gal(b1-4)GlcNAc(b1-3)GalNAc
# Outline: as §1
# Neu5Ac(a2-6)Gal = target: Neu5Ac(a2-6)Gal
# Outline: as §1
# [42] = target: Neu5Ac(a2-6)Gal(b1-3)GlcNAc(b1-3)[Gal(b1-4)GlcNAc(b1-6)]Gal(b1-4)Glc
# Outline: as §1
# [43] = target: Neu5Ac(a2-6)Gal(b1-4)GlcNAc(b1-2)Man(a1-3)[Neu5Ac(a2-6)Gal(b1-4)GlcNAc(b1-2)Man(a1-6)]Man(b1-4)GlcNAc(b1-4)[Fuc(a1-6)]GlcNAc
# Outline: as §1
# Neu5Ac(a2-6)GalNAc = target: Neu5Ac(a2-6)GalNAc
# Outline: as §1
# Neu5Ac(b2-6)GalNAc = target: Neu5Ac(b2-6)GalNAc
# Outline: as §1
binder,measurement,setting,value
B1,glycan array binding signal (z-score),[1],0.388
same,glycan array binding signal (z-score),[2],-0.127
same,glycan array binding signal (z-score),[3],2.71
same,glycan array binding signal (z-score),[4],0.332
same,glycan array binding signal (z-score),[5],-0.015
same,glycan array binding signal (z-score),[6],3.28
same,glycan array binding signal (z-score),[7],0.222
same,glycan array binding signal (z-score),[8],0.313
same,glycan array binding signal (z-score),[9],0.842
same,glycan array binding signal (z-score),[10],-0.202
same,glycan array binding signal (z-score),Gal(a1-3)Gal,-0.327
same,glycan array binding signal (z-score),[11],1.22
same,glycan array binding signal (z-score),[12],0.892
same,glycan array binding signal (z-score),Gal(a1-4)Gal(b1-4)GlcNAc,-0.009
same,glycan array binding signal (z-score),[13],-0.916
same,glycan array binding signal (z-score),[14],-0.826
same,glycan array binding signal (z-score),[15],0
same,glycan array binding signal (z-score),[16],1.85
same,glycan array binding signal (z-score),[17],0.445
same,glycan array binding signal (z-score),[18],-0.95
same,glycan array binding signal (z-score),[19],-0.709
same,glycan array binding signal (z-score),[20],3.14
same,glycan array binding signal (z-score),[21],3.97
same,glycan array binding signal (z-score),[22],3.09
same,glycan array binding signal (z-score),Gal3S(b1-4)Glc6S,-0.193
same,glycan array binding signal (z-score),[23],5.35
same,glycan array binding signal (z-score),Gal6S(b1-3)GlcNAc,-0.241
same,glycan array binding signal (z-score),[24],0.162
same,glycan array binding signal (z-score),[25],0.155
same,glycan array binding signal (z-score),[26],-1
same,glycan array binding signal (z-score),Glc(a1-4)Glc,-0.103
same,glycan array binding signal (z-score),GlcA(b1-3)Gal,-0.832
same,glycan array binding signal (z-score),[27],0.486
same,glycan array binding signal (z-score),[28],0.619
same,glycan array binding signal (z-score),[29],3.64
same,glycan array binding signal (z-score),[30],0.828
same,glycan array binding signal (z-score),[31],5.83
same,glycan array binding signal (z-score),[32],2.75
same,glycan array binding signal (z-score),[33],-0.82
same,glycan array binding signal (z-score),[34],-0.886
same,glycan array binding signal (z-score),Kdn(a2-6)Gal(b1-4)GlcNAc,0.407
same,glycan array binding signal (z-score),Man(a1-2)Man(a1-3)Man,-1.07
same,glycan array binding signal (z-score),[35],-0.582
same,glycan array binding signal (z-score),[36],-0.784
same,glycan array binding signal (z-score),[37],0.361
same,glycan array binding signal (z-score),[38],3.01
same,glycan array binding signal (z-score),[39],0.192
same,glycan array binding signal (z-score),[40],-0.463
same,glycan array binding signal (z-score),[41],0.982
same,glycan array binding signal (z-score),Neu5Ac(a2-6)Gal,0.01
same,glycan array binding signal (z-score),[42],0.329
same,glycan array binding signal (z-score),[43],3.07
same,glycan array binding signal (z-score),Neu5Ac(a2-6)GalNAc,-0.621
same,glycan array binding signal (z-score),Neu5Ac(b2-6)GalNAc,-0.61
